# Assay outcomes: PubChem, National Center for Advancing Translational Sciences (NCATS)
# Most compounds without a hit are left out; they make up all but 9.2% or so of the library.
# ELG1 genotox = qHTS screen for small molecules that induce genotoxicity in human embryonic kidney (HEK293T) cells expressing luciferase-tagged ELG1; HEK293T ELG1-luciferase reporter, luminescence, 16 h; AID 504466, 2011; 330,000 compounds, 1.3% hits; Potency, µM (titrated, usually from 46 µM), for inactives: at the top dose activity change, positive = activation, most hits filed as activators; further: % of control where 0% means no effect; nearly all actives have a fitted effect of over 60% in size
#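 After overnight (16 hr) compound treatment at 37 °C, ELG1-luciferase HEK293T cells were lysed with ONE-Glo; luminescence quantified 30 min later at room temperature.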
# Rab9 prom act = qHTS Assay for Rab9 Promoter Activators; Huh7 Rab9 promoter-luciferase reporter, luminescence, 24 h; Potency, µM (series often up to 9.22 µM), inactives show at the top dose activation, negative = inhibition, actives largely listed as activators; 320,000 compounds, 2.8% hits; further: % of control where 0% means no effect; nearly all actives have a fitted effect of over 60% in size
#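 Measured in stably transfected Huh7 cells bearing a Rab9 promoter–luciferase construct: 24 h compound treatment at 37 °C, followed by luminescence detection.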
# FLuc counter = qHTS profiling assay for firefly luciferase inhibitor/activator using purifed enzyme and Km concentrations of substrates (counterscreen for miR-21 project). Potency, µM (doses to about 57.5 µM), inactives show top-dose activity change, negative = inhibition, most hits filed as inhibitors. AID 588342, 2011. Luciferin 4-monooxygenase (Photinus pyralis), P08659. purified FLuc, Km substrates, luminescence inhibition. 360,000 compounds, 6.9% hits;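 further: plate controls were vehicle for no effect and reference inhibitor for full effect; nearly all actives have a fitted effect of over 55% in size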
# Target sequence (P08659 whole entry, looked up): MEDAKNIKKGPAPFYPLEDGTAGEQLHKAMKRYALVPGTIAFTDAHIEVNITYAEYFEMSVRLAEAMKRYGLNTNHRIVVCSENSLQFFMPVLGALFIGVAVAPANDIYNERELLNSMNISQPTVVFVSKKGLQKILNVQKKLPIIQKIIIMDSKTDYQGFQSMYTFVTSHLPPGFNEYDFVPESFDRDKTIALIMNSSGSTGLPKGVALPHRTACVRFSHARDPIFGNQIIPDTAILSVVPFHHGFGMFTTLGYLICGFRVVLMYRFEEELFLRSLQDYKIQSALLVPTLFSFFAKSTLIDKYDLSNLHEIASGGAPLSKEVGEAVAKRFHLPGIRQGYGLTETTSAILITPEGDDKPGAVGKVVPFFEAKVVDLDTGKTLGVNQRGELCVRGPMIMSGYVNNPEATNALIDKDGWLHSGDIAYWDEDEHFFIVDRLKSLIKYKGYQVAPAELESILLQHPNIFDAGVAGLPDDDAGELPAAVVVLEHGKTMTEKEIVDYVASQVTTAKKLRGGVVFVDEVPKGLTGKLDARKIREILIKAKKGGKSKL
#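 Purified P. pyralis luciferase, 10 nM final, with Km-level 10 uM D-luciferin and 10 uM ATP in 50 mM Tris acetate pH 7.5, 10 mM Mg acetate, 0.01% Tween-20, 0.05% BSA; 6-point qHTS titration about 60 µM downward; luminescence read.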
# SMN2 splice enh = qHTS Assay for Enhancers of SMN2 Splice Variant Expression; AID 1458, 2008; HEK293 SMN2-luciferase splicing reporter, luminescence, 30-36 h; Potency, µM (top dose mostly 46.1 µM), for the others: at the highest dose activity change, positive = activation, most hits filed as activators; 210,000 compounds, 2.8% hits; further: % of control where 0% means no effect; nearly all actives have a fitted effect of over 55% in size
#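 HEK293 cells carry an SMN2 minigene-luciferase reporter in which exon 7 inclusion puts luciferase in frame. Cells were seeded at 2000 cells/well, attached for 10-12 hours, then exposed to compounds for 30-36 hours at 37C before ONE-Glo luminescence.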
# NPC1 promoter act = qHTS Assay for NPC1 Promoter Activators. Potency, µM (series often up to 9.22 µM), inactives show top-dose activation, hits mostly activators. 320,000 compounds, 2.4% hits. Huh7 NPC1 promoter luciferase reporter, 24 h; further: % of control where 0% means no effect; nearly all actives have a fitted effect of over 60% in size
#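 Stable NPC1-promoter luciferase Huh7 line; cpd (DMSO) 24 h, 37 °C, 5% CO2; Amplite luciferase reagent 10 min RT; luminescence readout. qHTS format.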
# ELG1 repair inh = qHTS screen for small molecules that inhibit ELG1-dependent DNA repair in human embryonic kidney (HEK293T) cells expressing luciferase-tagged ELG1. Potency, µM (titrated, usually from 46.1 µM), for inactives: top-dose activity change, negative = inhibition, usual class: inhibitors. HEK293T ELG1-luciferase reporter, luminescence, 16 h; DNA damage induced by 5-fluorouridine. AID 504467, 2011. 330,000 compounds, 2.3% hits; further: on the % scale 0 is the no-effect control and ±100 the full control effect; nearly all actives have a fitted effect of over 55% in size
#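 Quantitative HTS, concentration-response format. 2,000 cells/well co-treated with 5-fluorouridine and compound, 16 hr in 5% CO2 at 37 °C; ONE-Glo luminescence read after 30 min.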
# Starred values were filed as active, the others as inactive; ? = inconclusive; . = no result shown; [ ] = another dose, or the depositor's remark. The call rests on the fitted dose curve; in most records, active means well fitted curve in the direction sought with a large enough effect; inconclusive means small, poorly fitted or top-dose-only effect, or another doubt; inactive means no such curve, though single readings can be large; an effect the other way counts as inactive or inconclusive. Potency means the concentration at half of the fitted maximal effect.
SMILES,ELG1 genotox,Rab9 prom act,FLuc counter,SMN2 splice enh,NPC1 promoter act,ELG1 repair inh
CCOCCOC(=O)c1ccc(NC(=O)/C=C/c2ccc(OC)c(OC)c2)cc1,.,.,-9%,-10%,.,.
CN(C)S(=O)(=O)N1CCN(CC(O)COc2ccc(-c3ccccc3)cc2)CC1 (stereo unspecified),-9%,0%,-8%,.,-3%,21µM*
N#C/C(=C\N1CCOCC1)c1ccccc1,-2%,0%,-1%,-20%,-3%,18%
CC(=O)c1cccc(NC(=O)COC(=O)c2ccccc2C)c1,?,27%,21µM*,.,?,?
COc1ccc(NC(=O)/C(C#N)=C/c2ccc(Br)o2)cc1,2%,18%,-11%,?,10%,?
c1cncc(-c2nc3ccccc3s2)c1,?,?,21µM*,.,?,?
FB(F)F,.,.,.,25%,.,.
CS(=O)(=O)c1ccc2nc(NC(=O)Cc3ccccc3)sc2c1,3%,14%,-6%,.,-1%,4%
O=C(N/N=C/c1ccncc1)c1ccccc1OCc1ccc(Br)cc1,-6%,-7%,?,-10%,-10%,7.3µM*
N#CC1=C(N)Oc2cc(N)ccc2C1c1cccc(F)c1 (stereo unspecified),1%,-27%,2%,.,-32%,2.9µM*
COc1cc(C(=O)N2CCN(c3ncnc4sc(C)c(C)c34)CC2)cc(OC)c1OC,-15%,-24%,-6%,.,-12%,6.5µM*
COc1ccccc1N1C(=NC(=O)CCc2ccccc2)SC2CS(=O)(=O)CC21 (stereo unspecified),1%,6%,0%,.,0%,12%
O=C(O)c1cc(-c2ccc(Cl)c(Cl)c2)n(-c2ccccc2)n1,-1%,-3%[1.84 µM],-5%,.,-1%,-3%
COc1ccc(NC(=O)COC(=O)/C=C/c2ccc(OC)c(S(=O)(=O)N3CCOCC3)c2)cc1,3%,10%,1%,9%,-1%,17%
Cc1cc(NC(=O)C2CCCC2)nc2c1c(=O)oc1ccccc12,-10%,4%,-14%,9%,-2%,21µM*
Fc1ccccc1-c1ccc(/C=N/Nc2nc3ccccc3[nH]2)o1,?,3.5µM*,0.27µM*,22µM*,?,?
c1ccc2sc(-c3ccncc3)nc2c1,?,2.8µM*,15µM*,.,3.2µM*,?
O=C(NC1CC(=O)N(c2ccc(F)cc2)C1)c1ccc(S(=O)(=O)N2CCOCC2)cc1 (stereo unspecified),.,.,5%,.,.,.
COc1ccc(-c2cncnc2-c2ccc(OC)cc2O)cc1,-18%,2%,0%,.,0%,5.8µM*
CC(C)CC(NC(=O)OCC1c2ccccc2-c2ccccc21)C(=O)O (stereo unspecified),.,.,.,13µM*,.,.
CC1=CC(=C(C#N)c2nc3ccccc3s2)C=C(C)N1Cc1ccco1,1%,6%,4.8µM*,-16%,2%,-26%
COc1ccc(-c2ccc(-c3noc(-c4ccccc4)n3)c(OC)n2)cc1,?,2%,-18%,6%,-3%,?
COc1cc(/C=N/NC(=O)c2csc3c2CCCC3)cc(OC)c1O,-1%,0%,-19%,8%,7%,-1%
O=C(/C=C/c1cccs1)NNC(=O)c1cccc([N+](=O)[O-])c1,0%,.,.,.,.,?
O=C(O)CCNC(=O)OCC1c2ccccc2-c2ccccc21,-1%,6%[1.84 µM],-19%,.,0%,-12%
SMILES,ELG1 genotox,Rab9 prom act,FLuc counter,SMN2 splice enh,NPC1 promoter act,ELG1 repair inh
N/C(=N\OC(=O)c1cccc(Br)c1)c1ccccn1,?,4µM*,0.43µM*,.,3.5µM*,?
O=C(NNC(=S)Nc1ccccc1Cl)c1ccccc1Br,3.7µM*,4µM*,11µM*,.,2.8µM*,?
COC(=O)[C@@H](Cc1ccc(O)cc1)NC(=O)[C@H]1CCC(=O)N1C(=O)OCc1ccccc1,9%,-9%,1%,.,-3%,?
CCc1ccc(C(=O)COC(=O)c2n[nH]c3ccccc23)cc1,18%,0.89µM*,3µM*,-12%,1.8µM*,?
O=C(NC1CCN(S(=O)(=O)c2ccc(Cl)c(F)c2)CC1)c1cccnc1,-1%,2%,4%,.,-1%,-3%
O=C(/C=C/c1cccc2ccccc12)c1ccncc1,-6%,-8%,9.5µM*,-61%,-8%,26%
O=C(CSc1nnc(NC(=O)c2ccccc2)s1)NC1CCCC1,9%,?,2.7µM*,.,?,?
O=C(CNC(=O)c1cccs1)OCC(=O)c1ccccc1Cl,0%,1%,-15%,1%,0%,13%
COC(=O)c1ccc(CNC(=O)/C=C/c2cc([N+](=O)[O-])ccc2OC(F)F)cc1,-1%,-2%,0%,0%,-1%,10µM*
CCCCOC(=O)Nc1nnc(/C=C/c2ccc(OC)cc2)s1,2%,-1%,?,-4%,-4%,?
CCOc1ccccc1NC(=O)C1CCCN(S(=O)(=O)c2cccs2)C1 (stereo unspecified),.,.,1%,-38%,.,.
O=C1C(Cl)=C(N2CCCCCC2)C(=O)N1c1ccc(Cl)cc1,4%,-3%,?,.,-1%,10%
O=c1c(CCc2ccccc2)nc2cnc(N3CCNCC3)nc2n1CCc1ccccc1,.,.,.,-45%,.,.
NS(=O)(=O)c1ccc(CCNC(=O)C2CCN(C(=O)Nc3ccccc3)CC2)cc1,0%,.,.,.,.,0%
COC(=O)c1ccccc1NC(=O)c1cn(-c2ccc(C)c(C)c2)c(=O)c2ccccc12,-9%,-9%,3%,-22%,-3%,9.2µM*
Cc1ccc(NC(=O)NCCCN2CCCC2=O)cc1,?,12%,?,12%,11%,?
c1ccc(CCNc2nc(-c3ccccn3)cs2)cc1,?,2µM*,6.7µM*,?,3.5µM*,?
Clc1ccccc1OCc1nnc(-c2ccccc2Br)o1,?,?,12µM*,?,3.5µM*,?
CS(=O)(=O)c1nsc2nc(=O)c(/C=C3\C=Nc4ccccc43)c(N)n12,4%,1%,15µM*,3%,-1%,-4%
COc1ccc(CCn2c3c(c(=O)[nH]c2=O)C(NC(=O)c2ccccc2)(C(F)(F)F)C(=O)N3)cc1OC (stereo unspecified),.,.,-2%,7%,.,.
COc1cc(NC(=O)CN(C)Cc2ccc(OC(F)F)cc2)c(C)cc1[N+](=O)[O-],-7%,0%,-1%,.,-3%,?
Cc1ccc(CC(=O)NCCS(=O)c2ccc(C)cc2)cc1 (stereo unspecified),0%,1%,-1%,-13%,5%,-5%
NC(=O)c1cc(-c2ccccc2)sc1NC(=O)CN1CCCCC1,-5%,-3%,19µM*,-3%,0%,?
